Results on 7 molecules are retold here after PubChem BioAssay (NCATS).

Assay [1] is described as follows: Cell Viability - Jurkat (AID 426;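 active = dose-dependent loss of cell ATP signal giving a full or clear fitted curve, ranked by lower potency value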;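 note: potency is the fitted concentration of half-maximal effect; cells exposed to compound for 40 hours at 37 °C before ATP read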). The note with it: qHTS. The essentials:
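Luminescent ATP read-out (CellTiter-Glo, 20 min at room temperature) after 40 hr compound exposure at 37 °C of Jurkat E6-1 cells, 5000/well. Decreased ATP taken as cytotoxicity; AC50 from standard Hill equation.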

Assay [2] in a line: Cell Viability - NIH 3T3 (AID 541).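 Note: cells exposed to compound for 40 hours; plate controls were DMSO alone for no effect and tamoxifen positive control for full effect; nearly all actives have a fitted effect of over 25% in size.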 The note with it: NIH 3T3 cell viability, qHTS; activity change, negative = cytotoxicity: at 92.2 µM (top of the series). In a few lines:
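qHTS format; 40 hr compound exposure, 37 °C; CellTiter-Glo luminescence (cellular ATP) read-out after 20 min at RT. Decrease in ATP = cytotoxicity; AC50 from standard Hill fit.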
Background: qHTS replaces the single test concentration by a dilution series.

Assay [3] in a line: Cellular Toxicity (caspase-3) BJ (AID 658).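 Note: cells exposed to compound for 16 hours; 0% = DMSO basal and 100% = 10 µM staurosporine.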 The note with it: BJ fibroblasts, luminescence; Potency: caspase-3 activation; series mostly up to 91.7 µM. In a few lines:
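qHTS, BJ fibroblasts, 1000 cells/well; 5 hr preincubation, 16 hr compound, 37 °C; Caspase-Glo 3/7 reagent, 1 hr RT; luminescence. DMSO = 0%, 10 uM staurosporine = 100%. Hill-equation AC50.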

A short description of assay [4]: Cellular Toxicity (caspase-3) H-4-II-E (AID 663).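 Note: cells exposed to compound for 16 hr before readout.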 The note with it: H-4-II-E rat hepatoma; Potency: caspase-3 activation; series mostly up to 92.2 µM. The essentials:
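H-4-II-E rat hepatoma, 1500 cells/well, 5 hr settle at 37 °C; compound 16 hr, 37 °C, complete medium; Caspase-Glo 3/7, 20 min RT; luminescence. DMSO = 0%, 100 uM tamoxifen = 100%; Hill-equation AC50.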

The target in assay [5] is Cytochrome P450 3A4 (Homo sapiens) (UniProt P08684). Nature of the assay: qHTS Assay for Inhibitors and Substrates of Cytochrome P450 3A4 (AID 884). Note: % is set by controls: 0 for no effect and ±100 for the full control effect; nearly all actives have a fitted effect of over 50% in size. The note with it: recombinant CYP3A4, Luciferin-PPXE luminescence; series mostly up to 57.1 µM. In a few lines:
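Luminescent readout of luciferin produced by CYP3A4 (20 nM) dealkylation of Luciferin-PPXE, 25 uM (its KM). NADPH-driven reaction ran 60 min at RT after 10 min compound preincubation; data scaled to 57 uM ketoconazole as 100% inhibition.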

For assay [6], the target named is Estrogen receptor (Homo sapiens) (UniProt P03372). The experiment in a line: qHTS assay for small molecule antagonists of estrogen receptor alpha signaling (AID 588513; active = well fitted curve in the direction sought with a large enough effect in the signal ratio, with a control signal flat, not every such curve was filed as active; the % refers to the signal ratio; note: % is set by controls: 0 for no effect and ±100 for the full control effect). The note with it: ER-alpha-UAS-bla HEK293, beta-lactamase ratio, antagonist mode; series mostly up to 76.9 µM. In a few lines:
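Fluorescence from CCF4 substrate after 2 h at room temperature gave reporter activity; cells had been exposed to compound and 0.5nM 17-beta-estradiol for 18 h at 37 C. Hill-equation fitting yielded IC50 and maximal response.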

For assay [7] the target is unchanged. The experiment in a line: qHTS assay for small molecule agonists of estrogen receptor alpha signaling (AID 588514; calls by dose curve;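 note: 0% = vehicle only and 100% = reference agonist; nearly all actives have a fitted effect of over 70% in size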). The note with it: ER-alpha-UAS-bla HEK293, beta-lactamase ratio, 18 h; series mostly up to 76.8 µM. The essentials:
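Read-out: CCF4 fluorescence from a beta-lactamase reporter in ER-alpha-UAS-bla HEK 293 cells after 18 hrs of compound exposure at 37 C. Normalized to 20 nM 17-beta-estradiol (100%) and DMSO (0%).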

Assay [8] addresses Peroxisome proliferator-activated receptor delta (Homo sapiens) (UniProt Q03181). The experiment in a line: qHTS assay for small molecule antagonists of peroxisome proliferator-activated receptor delta signaling (AID 588535; active = well fitted inhibition curve with a large enough effect in the signal ratio, with a control signal flat, not every such curve was filed as active; the % refers to the signal ratio). The note with it: HEK293T PPARd-UAS-bla, beta-lactamase FRET ratio, 18 h; series mostly up to 76.7 µM. In a few lines: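 Beta-lactamase reporter read-out (405 nm excitation, 460/530 nm emission) after CCF4 loading for 2 hrs at RT. HEK293T PPAR-delta-UAS-bla cells, 2% charcoal/dextran FBS, compounds for 18 hrs at 37 C. Hill fit gave IC50 and efficacy.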

The nature of assay [9]: qHTS assay for small molecule agonists of the antioxidant response element (ARE) signaling pathway (AID 651741; active = well fitted activation curve with a large enough effect in the signal ratio; the % refers to the signal ratio; note: potency is the fitted concentration of half-maximal effect; for activation: % of control where 0% means no effect). The note with it: HepG2 ARE-bla reporter, beta-lactamase FRET ratio, 16 h; series mostly up to 96 µM. The essentials:
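HepG2 ARE-bla reporter cells, 2,000/well; 5 h settle at 37 C/5% CO2; compound pin transfer (23 nL, DMSO); 16 h at 37 C; LiveBLAzer B/G FRET substrate, 2 h RT; fluorescence intensity read.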

The nature of assay [10]: qHTS assay for small molecule activators of the nuclear factor-kappa B (NF-kB) signaling pathway (AID 651749; active = well fitted activation curve with a large enough effect in the signal ratio; the % refers to the signal ratio; note: % of control where 0% means no effect). The note with it: NF-kB-bla ME-180 cells, beta-lactamase FRET ratio, 16 h; hits give high values. In a few lines:
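NF-kB-bla ME-180 cells, 2,000/well; 23 nL compound or DMSO pinned; 16 hr, 37C/5% CO2; beta-lactamase FRET read-out.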

Assay [11] addresses Tumor necrosis factor (Homo sapiens) (UniProt P01375). The experiment in a line: qHTS assay to identify small molecules that stimulate Tumor Necrosis Factor-alpha (TNF-alpha) secretion (AID 651757; active = well fitted curve in the direction sought with a large enough effect in the signal ratio; the % refers to the signal ratio; note: 0% is about no effect). The note with it: Human cells, HTRF 665/615 ratio; series mostly up to 92.2 µM. The essentials: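 THP-1 cells, 3000/well; compound 17 hrs, 37 C; add cryptate/XL665 anti-TNF-alpha antibody pair; 3 hr RT; TR-FRET (HTRF) read of secreted TNF-alpha. Quantitative HTS format.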

Assay [12] is described as follows: Cellular Toxicity (caspase-3) SHSY5Y (AID 657).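 Note: cells exposed to compound for 16 hours at 37 °C.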 The note with it: SH-SY5Y caspase-3 activation; series mostly up to 91.7 µM. In a few lines:
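qHTS, SH-SY5Y, 1500 cells/well, 5 h pre-incubation 37 °C; compound 16 h 37 °C; Caspase-Glo 3/7 1 h RT; luminescence. Norm.: DMSO = 0, 10 uM staurosporine = 100%. Hill fit → AC50.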

Assay [13] can be described thus: Cellular Toxicity (caspase-3) Mesangial (AID 660).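 Note: combined caspase 3 and 7 activity read by Caspase-Glo luminescence; cells exposed to compound for 16 h before the caspase read.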 The note with it: mesangial cells, normalized: DMSO 0%, 100 µM tamoxifen 100%; series mostly up to 91.7 µM. The essentials:
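Luminescent Caspase-Glo 3/7 readout (aminoluciferin substrate cleavage, 20 min RT) after 16 h compound exposure at 37 °C of normal human mesangial cells. Signal increase normalized between DMSO basal and 100 uM tamoxifen; Hill-equation AC50.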

The target in assay [14] is Peroxisome proliferator-activated receptor gamma (Homo sapiens) (UniProt P37231). Nature of the assay: qHTS assay for small molecule agonists of peroxisome proliferator-activated receptor gamma signaling (AID 588536; active = well fitted curve in the direction sought with a large enough effect in the signal ratio, with a control signal flat, not every such curve was filed as active; the % refers to the signal ratio;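 note: 0% = DMSO basal wells and 100% = rosiglitazone at 2 µM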). The note with it: HEK293 PPARg-UAS-bla, beta-lactamase ratio, 16 h, percent of rosiglitazone response, DMSO as zero; series mostly up to 76.7 µM. The essentials:
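Using GeneBLAzer HEK293 cells, response was quantified by CCF4 fluorescence and normalized between basal DMSO (0%) and rosiglitazone 2 uM (100%); curves yielded half-maximal stimulation concentration and efficacy.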

The target of assay [15] is Vitamin D3 receptor (Homo sapiens) (UniProt P11473). The experiment in a line: qHTS assay for small molecule antagonists of vitamin D receptor signaling (AID 588541; calls by dose curve;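 note: receptor activated by calcitriol during compound treatment; % is set by controls: 0 for no effect and ±100 for the full control effect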). The note with it: HEK293T VDR-UAS-bla, beta-lactamase ratio, antagonist mode; series mostly up to 76.7 µM. In a few lines: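 VDR-UAS-bla HEK293T cells in 2% charcoal-stripped FBS were stimulated with 1-alpha,25-dihydroxyvitamin D3 (3 nM final) plus compound for 16 h at 37 C. The beta-lactamase CCF4 readout was normalized to 50 nM agonist and DMSO, and Hill fits gave IC50.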
Vitamin D3 receptor (Homo sapiens), sequence (P11473 whole entry, looked up): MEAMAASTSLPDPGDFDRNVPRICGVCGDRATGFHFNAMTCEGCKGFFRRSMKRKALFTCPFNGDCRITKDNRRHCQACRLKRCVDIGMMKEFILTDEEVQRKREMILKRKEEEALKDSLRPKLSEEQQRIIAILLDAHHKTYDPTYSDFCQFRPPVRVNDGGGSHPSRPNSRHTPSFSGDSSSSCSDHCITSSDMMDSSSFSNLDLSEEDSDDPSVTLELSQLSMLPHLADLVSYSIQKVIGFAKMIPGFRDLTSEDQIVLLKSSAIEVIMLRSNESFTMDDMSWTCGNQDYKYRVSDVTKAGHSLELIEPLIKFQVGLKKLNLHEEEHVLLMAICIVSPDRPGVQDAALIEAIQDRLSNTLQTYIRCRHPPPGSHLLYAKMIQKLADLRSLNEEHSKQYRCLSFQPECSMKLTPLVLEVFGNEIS

The target is the same in assay [16]. Nature of the assay: qHTS assay for small molecule agonists of vitamin D receptor signaling (AID 588543; calls by dose curve;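 note: 0% = DMSO basal and 100% = reference agonist control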). The note with it: HEK293T VDR-UAS-bla, beta-lactamase ratio, 16 h; series mostly up to 76.8 µM. The essentials:
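Reporter cells (HEK293T, VDR-UAS-bla) were seeded in medium with 2% charcoal-stripped serum and incubated 5 h, then compounds in concentration series were added for 16 h at 37 °C. Stimulation was scaled between DMSO basal and 50 nM 1α,25-dihydroxyvitamin D3.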

A short description of assay [17]: qHTS assay for small molecule activators of the p53 signaling pathway (AID 651743; active = well fitted activation curve with a large enough effect in the signal ratio, not every such curve was filed as active; the % refers to the signal ratio; note: % of control where 0% means no effect). The note with it: HCT-116 p53RE-bla, beta-lactamase FRET ratio, 16 h; activation: hits give high values. The essentials: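 Reporter: beta-lactamase driven by p53 response elements, stably integrated in HCT-116 cells. Cells seeded at 4,000/well, 5 h preincubation, compound (DMSO) 16 h at 37 C; B/G FRET substrate 2 h RT; fluorescence intensity read.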

Assay [18] deals with Nuclear receptor ROR-gamma (Homo sapiens) (UniProt P51449). The experiment in a line: qHTS assay for small molecule antagonists of the retinoid-related orphan receptor gamma (ROR-gamma) signaling pathway (AID 651802).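 Note: CHO cells with doxycycline-induced ROR-gamma expression; luciferase reporter luminescence driven by ROR response element; % is set by controls: 0 for no effect and ±100 for the full control effect; nearly all actives have a fitted effect of over 60% in size.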 The note with it: ROR-gamma antagonist cell reporter assay; series mostly up to 92.2 µM. In a few lines:
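Luciferase read-out: ONE-Glo luminescence after 30 min at room temperature, following 16hr doxycycline induction at 37C, 5% CO2 of CHO cells with TET-inducible ROR and RORE-LUC reporter; decreased luminescence = reduced reporter activity.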

Assay [19] is described as follows: qHTS assay for small molecule antagonists of the retinoid-related orphan receptor gamma (ROR-gamma) signaling pathway - cell viability counter screen (AID 720652; active = well fitted curve in the direction sought with a large enough effect in the repeat runs; an effect the other way counts as inactive or inconclusive;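 note: CHO reporter cells with doxycycline-induced ROR-gamma expression; compound exposure lasted 16 hr before ATP read; % is set by controls: 0 for no effect and ±100 for the full control effect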). The note with it: RORgamma reporter cell line viability counter screen; series mostly up to 92.2 µM. The essentials:
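CHO RORE-LUC/TET-ROR line, 1,000 cells/well, 37 C 5% CO2 5 hr; cpd or DMSO + doxycycline induction, 16 hr. CellTiter-Glo, 30 min RT, luminescence = ATP content.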

Assay [20] is described as follows: qHTS assay for small molecule activators of the human pregnane X receptor (PXR) signaling pathway (AID 720659; call rule not given here; note: 0% is about no effect). The note with it: DPX-2 HepG2 CYP3A4-luciferase, 24 h; series mostly up to 92.3 µM.

Values without a mark were called inactive. Inconclusive results are not listed. The source made the active and inactive calls. Unless noted, calls come from the whole dose curve; as a rule, active = well fitted curve in the direction sought with a large enough effect; inconclusive = small, poorly fitted or top-dose-only effect, or another doubt; inactive = no such curve, though single readings can be large; an effect the other way counts as inactive or inconclusive.

Nuclear receptor ROR-gamma (Homo sapiens), sequence (P51449 whole entry, looked up): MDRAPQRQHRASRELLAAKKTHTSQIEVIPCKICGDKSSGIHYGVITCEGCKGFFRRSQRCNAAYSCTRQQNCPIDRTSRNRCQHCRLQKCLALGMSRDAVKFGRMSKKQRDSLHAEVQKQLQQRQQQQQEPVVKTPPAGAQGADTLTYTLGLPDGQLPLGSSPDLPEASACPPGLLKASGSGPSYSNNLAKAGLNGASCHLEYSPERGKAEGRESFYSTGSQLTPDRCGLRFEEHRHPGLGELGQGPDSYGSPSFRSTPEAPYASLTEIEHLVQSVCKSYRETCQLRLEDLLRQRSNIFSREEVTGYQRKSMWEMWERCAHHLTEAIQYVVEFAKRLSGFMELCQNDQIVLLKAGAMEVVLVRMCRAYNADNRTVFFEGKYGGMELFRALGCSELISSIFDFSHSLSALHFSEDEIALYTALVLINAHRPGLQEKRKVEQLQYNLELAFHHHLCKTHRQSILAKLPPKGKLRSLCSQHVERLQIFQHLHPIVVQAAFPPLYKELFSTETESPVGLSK
Peroxisome proliferator-activated receptor delta (Homo sapiens), sequence (Q03181 whole entry, looked up): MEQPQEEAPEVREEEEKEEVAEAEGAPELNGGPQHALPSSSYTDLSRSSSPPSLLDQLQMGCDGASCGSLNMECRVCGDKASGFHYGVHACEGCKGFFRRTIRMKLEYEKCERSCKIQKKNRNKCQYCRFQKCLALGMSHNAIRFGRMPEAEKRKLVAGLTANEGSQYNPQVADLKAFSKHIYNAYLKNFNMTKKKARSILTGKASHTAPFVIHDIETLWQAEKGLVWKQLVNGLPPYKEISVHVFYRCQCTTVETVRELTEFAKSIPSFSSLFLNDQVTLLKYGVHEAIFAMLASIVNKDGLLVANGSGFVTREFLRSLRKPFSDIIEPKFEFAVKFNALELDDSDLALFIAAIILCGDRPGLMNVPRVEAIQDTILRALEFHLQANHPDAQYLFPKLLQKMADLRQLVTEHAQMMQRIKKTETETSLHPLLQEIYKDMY
Estrogen receptor (Homo sapiens), sequence (P03372 whole entry, looked up): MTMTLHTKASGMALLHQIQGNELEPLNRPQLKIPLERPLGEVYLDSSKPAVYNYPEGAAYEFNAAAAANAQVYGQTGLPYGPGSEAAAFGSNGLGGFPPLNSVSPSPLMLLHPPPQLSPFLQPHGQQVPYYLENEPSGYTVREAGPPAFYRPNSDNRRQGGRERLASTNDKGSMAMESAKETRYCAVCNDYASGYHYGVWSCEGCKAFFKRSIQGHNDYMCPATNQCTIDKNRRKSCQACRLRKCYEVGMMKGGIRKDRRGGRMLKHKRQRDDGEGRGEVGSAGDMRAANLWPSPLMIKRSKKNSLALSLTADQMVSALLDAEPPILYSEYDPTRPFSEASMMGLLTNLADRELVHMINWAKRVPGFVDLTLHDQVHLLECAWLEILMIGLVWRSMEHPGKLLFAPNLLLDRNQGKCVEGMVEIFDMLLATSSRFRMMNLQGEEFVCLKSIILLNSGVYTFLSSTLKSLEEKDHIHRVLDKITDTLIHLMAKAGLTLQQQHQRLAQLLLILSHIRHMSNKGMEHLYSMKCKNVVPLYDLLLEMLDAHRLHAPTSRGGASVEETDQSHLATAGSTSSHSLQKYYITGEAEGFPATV
Peroxisome proliferator-activated receptor gamma (Homo sapiens), sequence (P37231 whole entry, looked up): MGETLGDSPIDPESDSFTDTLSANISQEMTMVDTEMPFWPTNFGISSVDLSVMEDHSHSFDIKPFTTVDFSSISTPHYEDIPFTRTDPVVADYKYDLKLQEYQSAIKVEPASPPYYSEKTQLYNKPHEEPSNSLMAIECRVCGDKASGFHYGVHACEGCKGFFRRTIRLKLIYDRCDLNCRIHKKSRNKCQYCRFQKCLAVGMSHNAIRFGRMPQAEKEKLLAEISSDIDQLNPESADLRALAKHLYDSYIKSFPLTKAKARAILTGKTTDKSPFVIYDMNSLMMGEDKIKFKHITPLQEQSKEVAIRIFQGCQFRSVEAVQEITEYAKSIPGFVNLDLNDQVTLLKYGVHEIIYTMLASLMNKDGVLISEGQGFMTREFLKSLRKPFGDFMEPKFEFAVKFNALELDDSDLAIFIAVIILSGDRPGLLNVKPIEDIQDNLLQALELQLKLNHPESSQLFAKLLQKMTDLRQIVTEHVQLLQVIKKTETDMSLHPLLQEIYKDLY
Tumor necrosis factor (Homo sapiens), sequence (P01375 whole entry, looked up): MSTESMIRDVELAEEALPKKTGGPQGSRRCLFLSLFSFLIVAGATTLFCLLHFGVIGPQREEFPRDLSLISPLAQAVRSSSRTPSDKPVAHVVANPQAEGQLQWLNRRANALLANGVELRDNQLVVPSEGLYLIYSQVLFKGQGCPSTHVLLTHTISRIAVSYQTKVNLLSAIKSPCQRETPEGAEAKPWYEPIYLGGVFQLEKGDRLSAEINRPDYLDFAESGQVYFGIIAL
Cytochrome P450 3A4 (Homo sapiens), sequence (P08684 whole entry, looked up): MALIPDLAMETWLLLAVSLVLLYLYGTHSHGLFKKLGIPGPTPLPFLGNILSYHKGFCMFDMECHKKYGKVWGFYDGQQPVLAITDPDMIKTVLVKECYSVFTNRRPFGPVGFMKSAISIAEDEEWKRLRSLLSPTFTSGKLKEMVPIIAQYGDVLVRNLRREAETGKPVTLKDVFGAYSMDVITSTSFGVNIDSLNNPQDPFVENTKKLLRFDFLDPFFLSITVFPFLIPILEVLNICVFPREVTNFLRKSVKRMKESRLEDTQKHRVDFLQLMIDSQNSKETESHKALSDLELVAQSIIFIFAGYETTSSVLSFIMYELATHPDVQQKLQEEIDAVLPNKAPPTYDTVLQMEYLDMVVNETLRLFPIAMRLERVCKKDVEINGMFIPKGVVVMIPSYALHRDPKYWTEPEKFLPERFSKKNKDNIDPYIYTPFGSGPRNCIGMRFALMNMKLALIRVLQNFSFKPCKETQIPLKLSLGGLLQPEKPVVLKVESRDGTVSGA

On to `CCC(Cl)CC(Cl)C(Cl)C(Cl)C(Cl)C(C)Cl` (stereo not given), for which the Potency is over 92 µM in assay [1] and 66.8 µM (active) in assay [9]. In [2], the activity change, negative = cytotoxicity is -16.5%. The Potency entry in [3], in assay [4], in assay [5], in assay [7] and in assay [11] was “inactive” in each case. Besides, the outcome in assay [6] and in [8] was inactive. In addition, the activation in assay [10] is 0.226%.
`Cc1c(N)cccc1Cl`: the Potency in assay [1] was over 92 µM. The activity change, negative = cytotoxicity in assay [2] is -0.783%. For the same molecule, the Potency entry in assay [12], in assay [5], in assay [7], in assay [15], in assay [16] and in [9] was “inactive” in each case. The Potency result in [11], in assay [18] and in assay [19] was “inactive” each time. For the same molecule, the molecule was called inactive in assay [13], in [6], in assay [8], in [14] and in assay [20]. Further, the activation in assay [17] is -0.236%; in assay [10], 0.113%.
On to `Cc1ccc(N)cc1[N+](=O)[O-]`, for which, in assay [1], the Potency was over 92 µM. The Potency result in assay [12], in [15], in [16], in assay [11], in assay [18] and in [19] was “inactive” each time. In addition, the outcome in assay [13], in [8], in assay [14] and in assay [20] was inactive. In addition, the activation in assay [17] was -0.0251%; in assay [10], 0.0603%.
For `c1c[nH]cn1`, the Potency in assay [1] is over 92 µM. The activity change, negative = cytotoxicity in [2] was -10%. Also, the Potency result in [3], in [4], in assay [7], in [15], in [16] and in assay [9] was “inactive” throughout. For the same molecule, the Potency entry in assay [11] and in assay [19] was “inactive” each time. In addition, the molecule was called inactive in assay [13], in [6], in assay [8], in assay [14] and in assay [20]. Also, the values for the activation in assay [17] and in assay [10] were -1.43% and 0.0227%, respectively.
Take `C/C(Cl)=C/CCl`: the Potency in assay [1] was over 92 µM. In assay [2], the activity change, negative = cytotoxicity was -23.5%. Further, the Potency entry in assay [3], in [4], in assay [5], in [7], in assay [11] and in assay [18] was “inactive” throughout. In assay [19], the Potency result is “inactive”. The outcome in assay [13], in [6], in [8], in assay [14] and in assay [20] was inactive. Besides, in assay [17], the activation was -4.9%.
As for `OCC(CBr)(CBr)CBr`, the Potency in assay [1] was over 92 µM. The Potency result in assay [12], in [4], in assay [5], in assay [7], in assay [15] and in assay [16] was “inactive” in each case. Also, the Potency result in assay [9], in [11] and in [19] was “inactive” throughout. In addition, the outcome in assay [6], in assay [8] and in assay [14] was inactive. In addition, the figures for the activation in assay [17] and in assay [10] were 0.524% and 0.264%, respectively.
As to `CC(C)COC(=O)COc1cc(Cl)c(Cl)cc1Cl`, the Potency in [1] was over 92 µM; in [9] it was 42.2 µM (active). The activity change, negative = cytotoxicity in assay [2] is -0.53%. Besides, the Potency result in [12], in [3], in assay [4], in [5], in assay [7] and in [18] was “inactive” throughout. Moreover, the Potency result in [19] was “inactive”. Also, the outcome in [6], in assay [8], in assay [14] and in assay [20] was inactive. For the same molecule, the activation is -1.51% in assay [17] and -1.07% in assay [10].
